Measurements published in PubChem BioAssay (NCATS).
Several values for one entry are separate records, joined by “and”; a condition that tells them apart may be missing. Identical values can stand only once. A number with no mark means an inactive call. Results filed as inconclusive are left out. Entries that show only a call come without a potency. Activity calls are given as the source filed them. Unless noted, calls come from the whole dose curve; as a rule, active = well fitted curve in the direction sought with a large enough effect; inconclusive = small, poorly fitted or top-dose-only effect, or another doubt; inactive = no such curve, though single readings can be large; an effect the other way counts as inactive or inconclusive.

Assays:
[1] = biological target: Glucocorticoid receptor (Homo sapiens) (UniProt P04150); experiment: GR-GFP Redistribution (AID 450;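 active = compounds whose dose series gives a full or clear partial fitted curve of increased nuclear translocation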; note: potency is the fitted concentration of half-maximal effect); settings: U2OS GR-GFP nuclear translocation, laser cytometry, 2 h
Glucocorticoid receptor (Homo sapiens), sequence (P04150 whole entry, looked up, the tested form may be a part): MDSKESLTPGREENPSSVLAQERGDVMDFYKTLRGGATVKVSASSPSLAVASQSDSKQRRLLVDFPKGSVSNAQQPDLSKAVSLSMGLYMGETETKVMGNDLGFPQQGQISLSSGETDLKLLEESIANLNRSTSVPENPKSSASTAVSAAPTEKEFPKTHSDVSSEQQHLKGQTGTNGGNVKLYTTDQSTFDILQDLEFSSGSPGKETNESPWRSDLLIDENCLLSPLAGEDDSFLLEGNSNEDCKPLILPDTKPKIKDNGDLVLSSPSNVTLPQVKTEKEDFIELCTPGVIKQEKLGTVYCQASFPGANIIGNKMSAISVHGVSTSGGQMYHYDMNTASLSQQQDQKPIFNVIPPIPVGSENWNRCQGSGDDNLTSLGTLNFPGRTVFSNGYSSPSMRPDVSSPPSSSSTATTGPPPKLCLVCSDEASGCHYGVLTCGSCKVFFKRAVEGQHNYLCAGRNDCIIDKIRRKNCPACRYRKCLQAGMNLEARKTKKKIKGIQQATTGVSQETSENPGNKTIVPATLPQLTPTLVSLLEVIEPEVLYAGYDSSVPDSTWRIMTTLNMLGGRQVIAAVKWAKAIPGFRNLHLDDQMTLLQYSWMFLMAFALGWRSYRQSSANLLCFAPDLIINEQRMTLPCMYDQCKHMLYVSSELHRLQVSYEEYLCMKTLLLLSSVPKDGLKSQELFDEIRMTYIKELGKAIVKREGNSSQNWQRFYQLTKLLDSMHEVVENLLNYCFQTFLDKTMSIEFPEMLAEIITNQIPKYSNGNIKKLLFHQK

[2] = biological target: Glucocorticoid receptor (Homo sapiens) (UniProt P04150); experiment: GR-EFC Redistribution (AID 451; calls by dose curve; note: potency is the fitted concentration of half-maximal effect); settings: CHO-K1 GR-EFC translocation, beta-gal luminescence, 2 h
Outline: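 Translocation of GR-ED fusion to nuclear EA restores b-gal, read by luminescence after 1 h room-temperature detection. Engineered CHO-K1 biosensor cells, 1,000/well, exposed 2 h at 37 C to titrations up to 46 uM final.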

[3] = biological target: Mitogen-activated protein kinase 10 (Mus musculus) (UniProt Q61831); experiment: JNK3 AlphaScreen Assay (AID 530; active = well fitted curve in either direction with a large enough effect, not every such curve was filed as active;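 note: kinase came from lysate of stimulated human HepG2 cells; signal reports phosphorylation of biotinylated GST-cJun 1-79 at Ser73 with 10 µM ATP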); settings: JNK3 lysate, c-Jun phosphorylation; series mostly up to 57.1 µM
Outline: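 Room-temperature AlphaScreen kinase assay; pre-activated HepG2 lysate as JNK3 source, biotin-GST-cJun(1-79) substrate, 10 uM ATP, compound 15 min preincubation.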

[4] = biological target: 3',5'-cyclic-AMP phosphodiesterase 4B (Homo sapiens) (UniProt Q07343); experiment: qHTS Assay for Inhibitors of PDE-IV (AID 607; active = well fitted activation curve with a large enough effect in the main read-out, with a control signal flat, not every such curve was filed as active); settings: HEK293 ACTOne CNG channel cells, membrane potential fluorescence; series mostly up to 22.9 µM
3',5'-cyclic-AMP phosphodiesterase 4B (Homo sapiens), sequence (Q07343 whole entry, looked up): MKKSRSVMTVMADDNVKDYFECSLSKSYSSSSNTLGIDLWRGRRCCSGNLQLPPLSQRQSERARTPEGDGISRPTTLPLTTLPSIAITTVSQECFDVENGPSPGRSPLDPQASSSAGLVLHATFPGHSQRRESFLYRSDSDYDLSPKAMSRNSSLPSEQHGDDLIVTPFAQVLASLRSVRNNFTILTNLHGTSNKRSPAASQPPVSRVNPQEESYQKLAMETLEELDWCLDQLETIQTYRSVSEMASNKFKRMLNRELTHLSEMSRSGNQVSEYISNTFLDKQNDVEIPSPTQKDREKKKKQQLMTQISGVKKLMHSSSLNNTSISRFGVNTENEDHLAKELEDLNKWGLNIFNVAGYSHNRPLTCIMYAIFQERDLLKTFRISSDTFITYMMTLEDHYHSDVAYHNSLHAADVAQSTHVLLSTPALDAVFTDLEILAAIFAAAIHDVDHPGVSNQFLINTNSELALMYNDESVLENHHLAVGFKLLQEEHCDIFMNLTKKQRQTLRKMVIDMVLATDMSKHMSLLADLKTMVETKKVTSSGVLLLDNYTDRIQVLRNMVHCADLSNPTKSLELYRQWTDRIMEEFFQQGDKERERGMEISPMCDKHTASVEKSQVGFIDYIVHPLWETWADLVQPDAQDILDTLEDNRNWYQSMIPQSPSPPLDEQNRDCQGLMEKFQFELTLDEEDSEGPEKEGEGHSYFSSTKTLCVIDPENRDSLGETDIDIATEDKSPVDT
Outline: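 Cell-based read-out of cAMP via a modified cyclic nucleotide-gated channel and membrane potential dye (535/590 nm) in HEK293 cells expressing PDE4 endogenously. Compounds tested up to 22.9 uM final; 100 uM RO 20-1724 reference.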

[5] = Cell Viability - N2a (AID 540); settings: N2a mouse neuroblastoma cell viability; at 92.2 µM (top of the series); note: nearly all actives have a fitted effect of over 45% in size
Outline: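 Mouse neuroblastoma N2a cells (1500/well) were preincubated 5 hr at 37 °C, then exposed to compounds for 40 hr at 37 °C in complete medium. Viability was read as intracellular ATP by CellTiter-Glo luminescence; AC50 from Hill fits.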

[6] = Cell Viability - HUV-EC-C (AID 542); settings: HUV-EC-C endothelial cell viability, qHTS; series mostly up to 92.2 µM; note: nearly all actives have a fitted effect of over 35% in size
Outline: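 HUV-EC-C normal human vascular endothelial cells, 1000 cells/well, pre-incubated 5 hr at 37 °C, then exposed to compounds for 40 hr at 37 °C in complete medium. Viability measured as intracellular ATP by CellTiter-Glo luminescence; AC50 from Hill fits.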

[7] = Cell Viability - Mesenchymal (AID 546); settings: mesenchymal cells viability, qHTS; at 91.7 µM (top of the series);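 note: cells exposed to compound for 40 hours before reading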
Outline: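 AC50 values reflect the drop in intracellular ATP in a human kidney mesenchymal line derived from normal glomeruli. Treatment lasts 40 hr at 37 °C in complete medium, and the signal comes from CellTiter-Glo luminescence.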

[8] = Cellular Toxicity (caspase-3) HepG2 (AID 654); settings: HepG2 caspase-3 activation, luminescence, 0% = DMSO only, 100% = tamoxifen; series mostly up to 92.2 µM;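 note: cells exposed to compound for 16 hours before reading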
Outline: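 HepG2 cells (1500/well) in complete medium were treated with compounds for 16 hr at 37 °C. Caspase-3/7 activity was then read as luminescence from peptide-aminoluciferin cleavage. AC50 came from Hill fits, normalized to DMSO and 100 uM tamoxifen.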

[9] = Cellular Toxicity (caspase-3) HUV-EC-C (AID 656); settings: HUV-EC-C cells, caspase-3 activation (apoptosis), vehicle = 0, 100 µM tamoxifen = 100%; series mostly up to 92.2 µM
Outline: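 Concentration-dependent caspase 3/7 induction was assessed in HUV-EC-C cells exposed for 16 hours. Data scaled between DMSO and tamoxifen (100 uM) controls.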

[10] = Cellular Toxicity (caspase-3) BJ (AID 658); settings: BJ fibroblasts, luminescence, normalized: DMSO 0%, staurosporine 100%; series mostly up to 91.7 µM
Outline: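 Readout: Caspase-Glo 3/7 luminescence increase in BJ cells after 16 hr treatment at 37 °C. Staurosporine and tamoxifen served as positive controls; AC50 values came from Hill modelling of data normalized to DMSO and 10 uM staurosporine.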

[11] = Cellular Toxicity (caspase-3) MRC-5 (AID 659); settings: MRC-5 cells, luminescence, normalized: DMSO 0%, 10 µM staurosporine 100%; series mostly up to 91.7 µM
Outline: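 Concentration-dependent caspase 3/7 activation is measured in human normal lung fibroblasts (MRC-5) following 16-hour treatment. AC50 values come from standard Hill-equation modeling of luminescence normalized to DMSO and 10 uM staurosporine.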

[12] = Cellular Toxicity (caspase-3) Mesangial (AID 660); settings: mesangial cells, normalized: DMSO 0%, 100 µM tamoxifen 100%; series mostly up to 91.7 µM;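 note: cells exposed to compound for 16 h before the caspase read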
Outline: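 Human renal glomerular mesangial cells (1000/well) were treated with compounds for 16 h at 37 °C in complete medium, then caspase 3/7 activity was read by Caspase-Glo luminescence. Data were normalized to DMSO and 100 uM tamoxifen; AC50 from Hill fits.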

[13] = Cellular Toxicity (caspase-3) H-4-II-E (AID 663); settings: H-4-II-E rat hepatoma, scaled: DMSO 0%, 100 µM tamoxifen 100%; series mostly up to 92.2 µM;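 note: cells exposed to compound for 16 hr before readout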
Outline: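 Apoptosis induction is scored as increased luminescence from caspase 3/7 substrate cleavage in rat hepatoma H-4-II-E cells exposed to compound for 16 hr. Activity is scaled between DMSO and 100 uM tamoxifen.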

[14] = Cellular Toxicity (caspase-3) Renal Proximal Tubule (AID 667); settings: renal proximal tubule cells, primary cells freshly taken from rat, solvent-only wells 0%, staurosporine 100%; series mostly up to 91.7 µM;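 note: cells exposed to compound for 16 hours at 37 °C before detection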
Outline: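 Caspase-Glo 3/7 read-out, rat primary kidney proximal tubule cells. Compound exposure 16 h, 37 °C; detection after 1 h at RT. Activity scaled to DMSO and 10 uM staurosporine.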

[15] = Cell Viability - NIH 3T3 (AID 541); settings: NIH 3T3 cell viability, qHTS; series mostly up to 92.2 µM; note: nearly all actives have a fitted effect of over 25% in size
Outline: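 NIH 3T3 mouse embryo fibroblasts (1000 cells/well) were plated in complete medium and treated with compound for 40 hr at 37 °C. Viability was read as intracellular ATP by CellTiter-Glo luminescence; AC50 values came from Hill-equation fits of concentration-response data.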

[16] = Cell Viability - H-4-II-E (AID 543); settings: H-4-II-E rat hepatoma viability; series mostly up to 92.2 µM; note: nearly all actives have a fitted effect of over 35% in size
Outline: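 Rat hepatoma H-4-II-E cells (1500/well) were plated, incubated 5 hr at 37 °C, then exposed to compounds for 40 hr at 37 °C. Cellular ATP was read by CellTiter-Glo luminescence; AC50 came from Hill-equation fits of concentration-response data.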

[17] = Cell Viability - SH-SY5Y (AID 544); settings: SH-SY5Y neuroblastoma cell viability; at 92.2 µM (top of the series); note: nearly all actives have a fitted effect of over 55% in size
Outline: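 Human neuroblastoma SH-SY5Y cells (1500/well) in complete medium were exposed to compounds for 40 hr at 37 °C; intracellular ATP was then quantified by CellTiter-Glo luminescence after 20 min at room temperature. AC50 came from Hill-equation concentration-response fits.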

[18] = Cell Viability - Renal Proximal Tubule (AID 545); settings: renal proximal tubule cells viability, primary cells of rat origin; series mostly up to 91.7 µM; note: nearly all actives have a fitted effect of over 40% in size
Outline: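 In this qHTS format, normal rat kidney-derived proximal tubule cells in complete culture medium receive compound titrations, then sit 40 hours at 37 °C before luciferase-based ATP quantitation; potency is reported as AC50 from concentration-response curves.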

[19] = Cellular Toxicity (caspase-3) Jurkat (AID 655); settings: Jurkat caspase-3 activation, luminescence; caspase-3 activation: at 92.2 µM (top of the series), DMSO = 0%, tamoxifen = 100%;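 note: cells exposed to compound for 16 h at 37 °C before reading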; note: potency is the fitted concentration of half-maximal effect
Outline: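 qHTS in human Jurkat T-cell leukemia line: 16 hr compound treatment at 37 °C, caspase-3/7 activity measured by Caspase-Glo luminescence. AC50 derived from Hill equation.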

[20] = Cellular Toxicity (caspase-3) Hek293 (AID 664); settings: HEK293 caspase-3 activation, DMSO = 0%, 100 µM tamoxifen = 100%; series mostly up to 92.2 µM;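 note: cells exposed to compound for 16 h at 37 °C before readout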
Outline: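 HEK293 cells were exposed to compounds in complete medium for 16 hr at 37 °C, then caspase-3/7 activity was read by Caspase-Glo 3/7 luminescence after 20 min at room temperature. Data normalized to DMSO and 100 uM tamoxifen; AC50 from Hill fits.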

Question: For CC[N+](C)(C)Cc1ccccc1Br, which Potency [1] is on record?
Answer: > 46 µM and > 20.6 µM

Question: What about the Potency [2] of the same compound?
Answer: > 46 µM and > 20.6 µM

Question: What about the outcome [3] of the same compound?
Answer: inactive

Question: And the outcome [4]?
Answer: inactive

Question: For CC1(C)S[C@@H]2[C@H](NC(=O)Cc3ccccc3)C(=O)N2[C@H]1C(=O)O, which Potency [1] is on record?
Answer: > 20.6 µM

Question: What about the Potency [2] of the same compound?
Answer: > 20.6 µM

Question: And the outcome [3]?
Answer: inactive

Question: And the outcome [4]?
Answer: inactive

Question: For CC1=C(/C=C/C(C)=C/C=C/C(C)=C/CO)C(C)(C)CCC1, which activity change, negative = cytotoxicity [5] is on record?
Answer: -116% (active)

Question: And the Potency [6]?
Answer: inactive

Question: And the activity change, negative = cytotoxicity [7]?
Answer: -3.42%

Question: And the outcome [8]?
Answer: inactive

Question: What about the outcome [9] of the same compound?
Answer: inactive

Question: And the outcome [10]?
Answer: inactive

Question: And the outcome [11]?
Answer: inactive

Question: What about the outcome [12] of the same compound?
Answer: inactive

Question: And the outcome [13]?
Answer: inactive

Question: And the outcome [14]?
Answer: inactive

Question: With CC(C)=O as the compound, how does the outcome [3] read?
Answer: inactive

Question: And the activity change, negative = cytotoxicity [5]?
Answer: -2.26%

Question: And the outcome [15]?
Answer: inactive

Question: What about the Potency [6] of the same compound?
Answer: inactive

Question: What about the Potency [16] of the same compound?
Answer: inactive

Question: What about the viability change, negative = cytotoxic [17] of the same compound?
Answer: -5.22%

Question: And the outcome [18]?
Answer: inactive

Question: And the activity change, negative = cytotoxicity [7]?
Answer: -1.45%

Question: What about the outcome [8] of the same compound?
Answer: inactive

Question: And the caspase-3 activation [19]?
Answer: -1.17%

Question: What about the outcome [9] of the same compound?
Answer: inactive

Question: And the outcome [10]?
Answer: inactive

Question: What about the outcome [11] of the same compound?
Answer: inactive

Question: And the outcome [12]?
Answer: inactive

Question: And the outcome [13]?
Answer: inactive

Question: What about the outcome [20] of the same compound?
Answer: inactive

Question: What about the outcome [14] of the same compound?
Answer: inactive

Question: With CCCC(=O)O[C@]1(C(=O)COC(C)=O)CC[C@H]2[C@@H]3C[C@H](F)C4=CC(=O)C=C[C@]4(C)[C@@]3(F)[C@@H](O)C[C@@]21C as the compound, how does the Potency [1] read?
Answer: 0.00371 µM (active)

Question: With CCCC(=O)Nc1ncnc2c1ncn2[C@@H]1O[C@@H]2COP(=O)(O)O[C@H]2[C@H]1OC(=O)CCC as the compound, how does the Potency [1] read?
Answer: > 46 µM and > 20.6 µM

Question: And the Potency [2]?
Answer: > 46 µM

Question: And the outcome [3]?
Answer: inactive

Question: For COC(=O)CCC(=O)CN, which Potency [1] is on record?
Answer: > 20.6 µM

Question: What does the source list for COC(=O)C1=C(C)NC(C)=C(C(=O)OCCCN2CCC(c3ccccc3)(c3ccccc3)CC2)[C@H]1c1cccc([N+](=O)[O-])c1?
Answer: Potency [1]: > 46 µM; Potency [2]: > 46 µM; outcome [3]: inactive; outcome [4]: inactive

Question: For CC(C)N=c1cc2n(-c3ccc(Cl)cc3)c3ccccc3nc-2cc1Nc1ccc(Cl)cc1, which Potency [1] is on record?
Answer: > 20.6 µM

Question: And the Potency [2]?
Answer: > 20.6 µM

Question: And the outcome [4]?
Answer: inactive

Question: For O=CCCCC=O, which outcome [3] is on record?
Answer: inactive

Question: What about the Potency [6] of the same compound?
Answer: inactive

Question: What about the outcome [18] of the same compound?
Answer: inactive

Question: What about the activity change, negative = cytotoxicity [7] of the same compound?
Answer: -29.7%

Question: And the Potency [19]?
Answer: 6.31 µM (active)

Question: And the outcome [9]?
Answer: inactive

Question: And the outcome [12]?
Answer: inactive

Question: And the outcome [20]?
Answer: inactive

Question: And the outcome [14]?
Answer: inactive

Question: For O=C(O)CCC(=O)C(=O)O, which Potency [1] is on record?
Answer: > 46 µM

Question: And the Potency [2]?
Answer: > 9.22 µM

Question: And the outcome [3]?
Answer: inactive

Question: And the activity change, negative = cytotoxicity [5]?
Answer: 6.48%

Question: And the outcome [15]?
Answer: inactive

Question: And the Potency [6]?
Answer: inactive

Question: What about the Potency [16] of the same compound?
Answer: inactive

Question: What about the viability change, negative = cytotoxic [17] of the same compound?
Answer: 4.65%

Question: And the outcome [18]?
Answer: inactive

Question: What about the activity change, negative = cytotoxicity [7] of the same compound?
Answer: 6.49%

Question: And the outcome [4]?
Answer: inactive

Question: What about the outcome [8] of the same compound?
Answer: inactive

Question: And the caspase-3 activation [19]?
Answer: 0.778%

Question: What about the outcome [9] of the same compound?
Answer: inactive

Question: What about the outcome [10] of the same compound?
Answer: inactive

Question: What about the outcome [11] of the same compound?
Answer: inactive

Question: And the outcome [12]?
Answer: inactive

Question: And the outcome [13]?
Answer: inactive

Question: And the outcome [20]?
Answer: inactive

Question: And the outcome [14]?
Answer: inactive

Question: Which Potency [1] does the source give for Cc1onc(-c2ccccc2)c1C(=O)N[C@@H]1C(=O)N2[C@@H]1SC(C)(C)[C@@H]2C(=O)O here?
Answer: > 20.6 µM

Question: Which outcome [3] does the source give for CN=C(NC#N)Nc1ccc(C2=NNC(=O)C[C@@H]2C)cc1 here?
Answer: inactive

Question: What about the outcome [4] of the same compound?
Answer: inactive
